# According to ChEMBL document CHEMBL3988442, “University of Dundee, Small-Polar-MMV Screening Library” (2021):
# About 1,000 (1.4%) of roughly 69,000 compounds showed an effect of 50% or more. For the sample, strong results were picked, then their nearest neighbours and some compounds at random.
# Tested on: Leishmania donovani
# Assay: Leishmania intramacrophage assay
# Type: functional, organism-based
# Design: scale not given: in the data most compounds retested in dose-response had high values
structure (smiles),measurement,setting,value
CCOC(=O)C1(Cc2ccc(Cl)cc2)CCN(Cc2ncc[nH]2)CC1,Percent Effect,"30.3 µM, […]",14.14%
CNc1ncc(CN(C)C(=O)c2ccccc2C2CCNC2)cn1 (stereo not given),Percent Effect,"30.3 µM, […]",-3.65%
COc1ncccc1CNc1snc(Cl)c1C#N,Percent Effect,"30.3 µM, […]",30.49%
O=S(=O)(NCc1cccnc1OC1CCCC1)N1CCCCC1,Percent Effect,"30.3 µM, […]",-4.69%
CN(C)c1ncccc1CNc1snc(Cl)c1C#N,Percent Effect,"30.3 µM, […]",-27.87%
N#Cc1c(Cl)nsc1NCc1ccc(N2CCSCC2)cc1,Percent Effect,"30.3 µM, […]",88.25%
N#Cc1c(Cl)nsc1NCc1cccnc1OC1CCCC1,Percent Effect,"30.3 µM, […]",98.68%
N#Cc1c(Cl)nsc1NCc1ccc(N2CCC(CO)CC2)cc1,Percent Effect,"30.3 µM, […]",13.7%
Cc1ncsc1C(=O)NCc1ccnc(OCC(F)(F)F)c1,Percent Effect,30 µM,34.79%
N#Cc1c(Cl)nsc1NCc1cccnc1OCC(F)(F)F,Percent Effect,"30.3 µM, […]",71.75%
N#Cc1c(Cl)nsc1NCc1ccnc(OCC(F)(F)F)c1,Percent Effect,"30.3 µM, […]",96.62%
N#Cc1c(Cl)nsc1NCc1ccc(N2CCCC(C(N)=O)C2)cc1 (stereo not given),Percent Effect,"30.3 µM, […]",27.85%
Cc1n[nH]cc1CNCc1ccnc(OCC(F)(F)F)c1.Cl,Percent Effect,"30.3 µM, […]",28.01%
CC(O)CNC(=O)NCc1cccnc1OC1CCCC1 (stereo not given),Percent Effect,"30 µM, 30.03 µM",16.57%
COc1ncc(-c2ccc(NC(C)=O)cc2)c(OC)n1,Percent Effect,"30.3 µM, […]",5.344%
CCOCC1CN(C(=O)C2CCOCC2)Cc2cnn(C)c21 (stereo not given),Percent Effect,"30.3 µM, […]",-4.533%
COCCN1C[C@@H]2[C@@H](OC)CCN(Cc3cccs3)[C@@H]2C1.O=C(O)C(F)(F)F.O=C(O)C(F)(F)F,Percent Effect,"30.3 µM, […]",25.04%
NC(=O)Cn1cc(NC(=O)N2CCSCC2)cn1,Percent Effect,30 µM,-2.179%
CCOc1ccc2nc(NC(=O)c3c(C(=O)O)cnn3C)sc2c1,Percent Effect,"30.3 µM, […]",4.578%
Cc1c(Cl)ccc2ccc(NC(CO)CO)nc12,Percent Effect,"30.3 µM, […]",6.475%
CC(NC(=O)Cn1cc(C(N)=O)c(-c2ccccc2)n1)C1CC1 (stereo not given),Percent Effect,"30.3 µM, […]",12.7%
CC(C)(C)c1ccc(C(=O)C2CCCN(C(=O)CNS(C)(=O)=O)C2)cc1 (stereo not given),Percent Effect,"30.3 µM, […]",1.067%
CC(=O)NCC(=O)N1CCCC(C(=O)c2ccc(C(C)(C)C)cc2)C1 (stereo not given),Percent Effect,"30.3 µM, […]",16.87%
CC(C)(N)C(=O)N1CCCC(C(=O)c2ccc(C(C)(C)C)cc2)C1 (stereo not given),Percent Effect,"30.3 µM, […]",91.24%
Cc1cc(COC(=O)[C@@H]2Cc3ccccc3CN2S(C)(=O)=O)no1,Percent Effect,"30.3 µM, […]",12.34%
Cc1nccc(NCc2cncc3c2CCN(CCN(C)C)C3)n1,Percent Effect,"30.3 µM, […]",29.74%
Cc1nccc(NCc2cncc3c2CCN(CC2CC2)C3)n1.Cl.Cl,Percent Effect,"30.3 µM, […]",25.61%
Cc1nccc(NCc2cncc3c2CCN(CC2CCOC2)C3)n1.Cl.Cl (stereo not given),Percent Effect,"30.3 µM, […]",55.7%
Cc1nc(NC2(CN3CCCCC3)CCCCC2)c2cnn(C)c2n1,Percent Effect,"30.3 µM, […]",21.44%
COCC1(Nc2nc(C)nc3c2cnn3C)CCCC1,Percent Effect,"30.3 µM, […]",32.37%
CCOC(=O)CC1(Nc2nc(C)nc3c2cnn3C)CCCCC1,Percent Effect,"30.3 µM, […]",50.84%
CCOc1ccccc1C1=CCN(C(=O)C2CCN(C)C(=O)C2)CC1 (stereo not given),Percent Effect,30 µM,-1.516%
O=C1CC(NCc2cccc(O)c2)CN1CCc1cccc(Cl)c1 (stereo not given),Percent Effect,"30.3 µM, […]",24.84%
Cc1nnc(NC(=O)C2CSCN2C(=O)C2CCCC2)s1 (stereo not given),Percent Effect,"30.3 µM, […]",-31.76%
O=C(c1cc(-c2ccn(CC3CC3)n2)n2ccccc12)N1CCOCC1,Percent Effect,"30.3 µM, […]",88.37%
O=C(c1cc(-c2ccn(CC3CC3)n2)n2ccccc12)N1CCCO1,Percent Effect,"30.3 µM, […]",27.45%
O=C(O)c1cc(-c2ccn(CC3CC3)n2)n2ccccc12,Percent Effect,"30.3 µM, […]",20%
O=C(c1ccc(NCc2ccco2)nc1)N1CCc2ccccc21,Percent Effect,"30.3 µM, […]",-1.41%
CC(=O)NC1CCCc2c1[nH]c1ccc(F)cc21 (stereo not given),Percent Effect,"30.3 µM, […]",4.787%
Fc1ccc2[nH]c3c(c2c1)CCN1C(c2ccccn2)N2CCC31CC2 (stereo not given),Percent Effect,"30.3 µM, […]",22.17%
Fc1ccc2[nH]c3c(c2c1)CCN1C(c2ccncc2)N2CCC31CC2 (stereo not given),Percent Effect,"30.3 µM, […]",86.05%
O=C(OCc1ccccc1)N1CC[C@H]2CC(CO)O[C@@H]2C1 (stereo not given in full),Percent Effect,"30.3 µM, […]",-47.27%
CN1CCC(n2nc(Cc3cccc(Cl)c3)nc2Cn2ccnc2)CC1,Percent Effect,"30.3 µM, […]",15.54%
Cc1noc(C)c1CCCNC(=O)C1CCN(C(=O)C2CC2)CC1,Percent Effect,"30.3 µM, […]",-2.423%
CC(C)Cc1noc(C2CCCN(C(=O)CCc3cnn(C)c3)C2)n1 (stereo not given),Percent Effect,"30.3 µM, […]",5.747%
CCCN1CCC(NC(=O)c2csc(C)c2-c2ccccc2)CC1,Percent Effect,"30.3 µM, […]",11.13%
CCCN1CCC(Nc2cc(-c3ccccc3)ccc2OC)CC1,Percent Effect,"30.3 µM, […]",94.4%
CCCN1CCC(NC(=O)Nc2ccc(OC)c(OC)c2)CC1,Percent Effect,"30.3 µM, […]",8.2%
Cc1ccc(C2CCCN(C(=O)c3cnn(C)c3)C2)nc1 (stereo not given),Percent Effect,"30.3 µM, […]",-15.16%
O=C(c1cc(Cl)ccc1F)N1CCCC1Cn1cccn1 (stereo not given),Percent Effect,30 µM,-22.81%
COc1cc(NCc2ccncc2)c(-c2nn[nH]n2)cc1OC,Percent Effect,"30.3 µM, […]",-13.14%
COCCN1C(=O)CCC12CCN(C(=O)CNC(C)=O)CC2,Percent Effect,"30.3 µM, […]",21.99%
COc1cc(-c2cc(C3CCOC3)c(C#N)c(N)n2)ccc1O (stereo not given),Percent Effect,"30.3 µM, […]",14.88%
COc1ccc2c(c1)c(-c1nc(C)ncc1CN)cn2C,Percent Effect,"30.3 µM, […]",49%
COCC(=O)NCc1cnc(C)nc1-c1cn(C)c2ccc(OC)cc12,Percent Effect,"30.3 µM, […]",7.699%
COc1ccc2c(c1)c(-c1nc(N(C)C)ncc1CN)cn2C,Percent Effect,"30.3 µM, […]",97.85%
Cc1ccccc1C(C)NC(=O)CN1CCN(Cc2ccc(Br)s2)CC1 (stereo not given),Percent Effect,"30.3 µM, […]",-13.55%
CCn1cc(NC(=O)NCc2ccc3c(c2)OCO3)cn1,Percent Effect,30 µM,18.35%
O=C(NC1CC(F)(F)C1)[C@]12COC[C@H]1CN(Cc1ccccc1)C2.O=C(O)C(F)(F)F,Percent Effect,"30.3 µM, […]",18.84%
O=C(NC1CC(F)(F)C1)[C@]12COC[C@H]1CN(Cc1ccsc1)C2,Percent Effect,"30.3 µM, […]",55.66%
Cc1ncsc1CN1C[C@@H]2COC[C@]2(C(=O)NC2CC(F)(F)C2)C1.O=C(O)C(F)(F)F,Percent Effect,"30.3 µM, […]",30.87%
CNS(=O)(=O)c1cccc(C(C)NCc2ccc(C)c(C)c2)c1 (stereo not given),Percent Effect,"30.3 µM, […]",17.01%
Cl.Cl.O=C([C@H]1CCCN1)N1CC2(CCNCC2)c2cc(Cl)ccc21,Percent Effect,"30.3 µM, […]",35.2%
Cc1ccc2c(c1)C1(CCNCC1)CN2C(=O)C(C)C,Percent Effect,"30.3 µM, […]",17.68%
Cl.O=C(c1ccccc1F)N1CC2(CCNCC2)c2cc(Cl)ccc21,Percent Effect,"30.3 µM, […]",46.46%
CC(C)C[C@H](N)C(=O)N1CC2(CCNCC2)c2cc(Cl)ccc21.Cl.Cl,Percent Effect,"30.3 µM, […]",94.41%
C[C@@H](N)C(=O)N1CC2(CCNCC2)c2cc(Cl)ccc21.Cl.Cl,Percent Effect,"30.3 µM, […]",18.29%
CN(C)C(=O)N1CC2(CCNCC2)c2cc(Cl)ccc21.Cl,Percent Effect,"30.3 µM, […]",-49.76%
Cl.Cl.O=C([C@@H]1CSCN1)N1CC2(CCNCC2)c2cc(Cl)ccc21,Percent Effect,"30.3 µM, […]",30.82%
CCOC(=O)N1CC2(CCNCC2)c2cc(Cl)ccc21.Cl,Percent Effect,"30.3 µM, […]",67.51%
